Screening data as filed in PubChem.
The list is not random: actives were taken first. Their share in the collection is about 2.8%.
POLI inh = qHTS for Inhibitors of Polymerase Iota. 390,000 tested, 1% active. DNA polymerase iota (Homo sapiens), Q9UNA4. AID 588590, 2011. Potency, µM (doses to about 115 µM), most hits filed as inhibitors. Pol iota fluorescent replication assay, 10 min
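Pol iota at 10 nM preincubated 15 min with compounds at room temperature; reaction started with fluorescent substrate, 50 nM final. Fluorescence read kinetically at 0 and 10 min; buffer-only wells as negative control.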
WRN helicase inh = qHTS for Inhibitors of WRN Helicase; AID 651768, 2012; WRN helicase unwinding, fluorescent forked duplex, kinetic; Potency, µM (series often up to 114 µM), hits mostly inhibitors; 360,000 tested, 0.46% active; Bifunctional 3'-5' exonuclease/ATP-dependent helicase WRN (Homo sapiens), Q14191; also: nearly all actives have a fitted effect of over 55% in size
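Enzyme (20 nM final) and test compound sit together 15 min at room temperature before substrate addition. Substrate is a single-forked duplex oligonucleotide (100 nM) labelled with fluorophore and quencher, with 2 mM ATP; helicase unwinding raises red fluorescence, read kinetically.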
Pol eta inh-1 = qHTS for Inhibitors of Polymerase Eta; recombinant Pol eta, fluorescent DNA replication assay; Potency, µM (titrated, usually from 114 µM), actives largely listed as inhibitors; 390,000 tested, 1.2% active
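Pol eta (10 nM) was preincubated with compounds for 15 min at room temperature, after which fluorescent replication substrate (50 nM final) was added to start the reaction. Fluorescence was read kinetically at 0 and 10 min.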
Pol beta inh-1 = qHTS Assay for Inhibitors of DNA Polymerase Beta; P06746; Pol beta primer extension/strand displacement, fluorescence kinetic; Potency, µM (top dose mostly 114 µM), actives largely listed as inhibitors; 340,000 tested, 1.3% active; AID 485314, 2010
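Preincubation: enzyme (10 nM) with compound, 15 min, RT. Reaction: substrate added to 50 nM final. Reads: 0 and 10 min. Analysis: normalized, Hill fit.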
PI5P4Ka inh = qHTS for Inhibitors of phosphatidylinositol 5-phosphate 4-kinase (PI5P4K); AID 652105, 2013; Phosphatidylinositol 5-phosphate 4-kinase type-2 alpha (Homo sapiens), P48426; PI5P4Kalpha enzyme, ADP-Glo luminescence, 60 min; active compounds read low; 330,000 tested, 1.2% active; max response, %; active = max response of -50% or lower; inconclusive = between -30% and -50%; inactive = -30% or higher; also: value at the top dose of about 77 µM
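Single end-point luminescence (ADP-Glo) quantified ADP from PI5P4Kalpha turnover; ATP 5 microM final, 1 h at RT, 0.1% CHAPS and 0.28 mM EGTA in HEPES pH 7.4.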
Pol kappa inh = qHTS for Inhibitors of Polymerase Kappa. DNA polymerase kappa (Homo sapiens), Q9UBT6. purified Pol kappa, fluorescent DNA synthesis assay, 10 min. Potency, µM (doses to about 107 µM), actives largely listed as inhibitors. 400,000 tested, 0.53% active. AID 588579, 2011
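10 nM Pol kappa preincubated 15 min at room temperature with compounds, then reaction started with substrate at 50 nM final. Fluorescence read kinetically at 0 and 10 min; buffer-only wells served as negative control.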
Pol beta inh-2 = Inhibitors of DNA Polymerase Beta: Hit validation; shares compounds with Pol beta inh-1; Pol beta primer extension/strand displacement, fluorescence kinetic; Potency, µM, actives largely listed as inhibitors; 250 tested, 87% active; AID 540280, 2011; calls by dose curve
Klenow counter = Inhibitors of DNA Polymerase Beta: Hit Validation in Klenow Fragment Assay. AID 540300, 2011. shares compounds with Pol beta inh-1. activity change, negative = inhibition, % at 57.1 µM. 250 tested, under 10 active. Klenow exo- polymerase counter-screen, fluorescent DNA substrate
HIV RT counter = Inhibitors of DNA Polymerase Beta: Hit Validation in HIV-RT Assay; shares compounds with Pol beta inh-1; HIV-1 RT polymerase activity, counter-screen; activity % (negative = inhibition, positive = activation), % at 57.1 µM; 250 tested, under 10 active
POLB valid = Inhibitors of DNA Polymerase Beta: Hit Validation in Radiolabeled Extension Assay; radiolabeled primer extension gel assay, phosphorimager; AID 540325, 2011; 110 tested, 91% active; inhibition, % at 10 µM; shares compounds with Pol beta inh-1;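 active = inhibition at 10 µM of 30% or more; inconclusive = no clear call, values can overlap the other calls; inactive = inhibition at 10 µM under 30%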
POLI cherry-pick = qHTS for Inhibitors of Polymerase Iota: Confirmatory Assay for Cherry-picked Compounds; Potency, µM, actives largely listed as inhibitors; 1,500 tested, 77% active; shares compounds with Pol kappa inh; Pol iota primer extension, TAMRA/BHQ fluorescence
Pol eta inh-2 = qHTS for Inhibitors of Polymerase Eta: Confirmatory Assay for Cherry-picked Compounds | Pol eta primer extension, TAMRA/BHQ fluorescence, 10 min | 2,600 tested, 64% active | shares compounds with Pol eta inh-1 | Potency, µM, most hits filed as inhibitors | AID 720502, 2013
Large screens that a line does not name were inactive (follow-up assays come after a bar, where shown). Unless noted, calls follow the shape of the dose curve; as a rule, active = well fitted curve in the direction sought with a large enough effect; inconclusive = small, poorly fitted or top-dose-only effect, or another doubt; inactive = no such curve, though single readings can be large; an effect the other way counts as inactive or inconclusive.

Nc1nc(SCc2ccc(Cl)cc2Cl)nc2nc3c(cc12)CCCC3	POLI inh 79µM, WRN helicase inh inconclusive, Pol eta inh-1 inconclusive, Pol beta inh-1 10µM | Pol beta inh-2 35 | Klenow counter inactive | HIV RT counter inactive | POLI cherry-pick 34
Cc1cc(=O)oc2c(C)c(OC(C)C(=O)NC(Cc3c[nH]c4ccc(O)cc34)C(=O)O)ccc12 (stereo not drawn)	POLI inh inconclusive
Cc1ccc(C(=O)Oc2ccc(C(=O)COC(=O)C3CC(=O)N(Cc4ccco4)C3)cc2)cc1 (stereo not drawn)	POLI inh 4.5µM, WRN helicase inh inconclusive, Pol eta inh-1 13µM, Pol beta inh-1 16µM, PI5P4Ka inh inconclusive, Pol kappa inh 45µM | Pol beta inh-2 14 | Klenow counter inactive | HIV RT counter inactive
N#CC1=C(N)N2C(=C(C#N)C1c1ccc(Br)cc1)Nc1ccccc12 (stereo not drawn)	POLI inh inconclusive, Pol eta inh-1 56µM, Pol beta inh-1 13µM | Pol beta inh-2 16 | Klenow counter inactive | HIV RT counter inactive | POLI cherry-pick inconclusive
O=C(COC(=O)c1cc2c(s1)CCC2)Nc1ccc(F)cc1	POLI inh 20µM, WRN helicase inh inconclusive, Pol eta inh-1 18µM, Pol beta inh-1 8.9µM, PI5P4Ka inh inconclusive, Pol kappa inh 32µM | POLI cherry-pick 24 | Pol eta inh-2 24
COCCN(C(=O)COC(=O)CCc1ccccc1)c1c(N)n(Cc2ccccc2)c(=O)[nH]c1=O	none (no result: Pol beta inh-1)
COc1ccc(NC(=O)c2ccc(NCCN3C(=O)CCC3=O)c([N+](=O)[O-])c2)cc1	Pol eta inh-1 inconclusive, Pol beta inh-1 13µM, PI5P4Ka inh inconclusive, Pol kappa inh inconclusive | Pol beta inh-2 inconclusive | Klenow counter inactive | HIV RT counter inactive | POLB valid inconclusive
OCCN(CCO)c1ccc(/C=C/c2ccnc3ccccc23)cc1	none (no result: WRN helicase inh, Pol eta inh-1, Pol beta inh-1, PI5P4Ka inh)
CCOc1cc(/C=C(\C#N)C(=O)Nc2cccc(C(=O)O)c2)ccc1OCc1ccc(Br)cc1	POLI inh 7.1µM, Pol eta inh-1 inconclusive, Pol beta inh-1 10µM | Pol beta inh-2 3.5 | Klenow counter inactive | HIV RT counter inactive | POLI cherry-pick 7.5
COc1cccc(C(=O)Nc2ccc3c(c2)C(=O)c2ccccc2C3=O)c1	POLI inh inconclusive, WRN helicase inh inconclusive, Pol eta inh-1 inconclusive, Pol beta inh-1 10µM | Pol beta inh-2 14 | Klenow counter inconclusive | HIV RT counter inactive | POLI cherry-pick inconclusive
CCn1c(SC(C)C(=O)O)nc2sc3c(c2c1=O)CCC3 (stereo not drawn)	POLI inh inconclusive, WRN helicase inh 56µM, Pol eta inh-1 3.5µM, Pol beta inh-1 8.9µM, PI5P4Ka inh inconclusive, Pol kappa inh 25µM | POLI cherry-pick 75 | Pol eta inh-2 24
Cc1cc(C)n(-c2nc(Nc3ccccc3)nc(-n3nc(C)cc3C)n2)n1	WRN helicase inh inconclusive, Pol eta inh-1 inconclusive, Pol beta inh-1 10µM (no result: PI5P4Ka inh) | Pol beta inh-2 inconclusive | Klenow counter inactive | HIV RT counter inactive | Pol eta inh-2 inconclusive
Cc1onc(-c2ccccc2)c1C(=O)N1CCC(C)(C(=O)NS(=O)(=O)C2CC2)C1 (stereo not drawn)	none (no result: POLI inh, Pol eta inh-1, Pol beta inh-1, Pol kappa inh)
Cc1cc2oc(=O)cc(-c3cc4ccccc4o3)c2cc1O	Pol eta inh-1 inconclusive, Pol beta inh-1 0.25µM, Pol kappa inh inconclusive | Pol beta inh-2 16 | Klenow counter inactive | HIV RT counter inactive
CCOC(=O)c1sc2nc3c(SCCC(=O)O)cc(C(=O)c4cc(OC)ccc4O)cn3c(=O)c2c1C	POLI inh inconclusive, Pol eta inh-1 11µM, Pol beta inh-1 2.8µM, PI5P4Ka inh inconclusive | Pol beta inh-2 6.3 | Klenow counter inactive | HIV RT counter inactive
CCc1ccc(NC(=O)CC2C(=O)N(c3ccc(C)cc3)C(=O)N2C2CCCC2)cc1 (stereo not drawn)	none (no result: WRN helicase inh, PI5P4Ka inh)
Cc1cc(OC(C)C(=O)NC(Cc2c[nH]c3ccc(O)cc23)C(=O)O)c2c(C)c(C)c(=O)oc2c1 (stereo not drawn)	POLI inh inconclusive, Pol eta inh-1 inconclusive, Pol beta inh-1 inconclusive | Pol eta inh-2 inconclusive
O=[N+]([O-])c1cc(CN2CCCC2)c2cccnc2c1O	POLI inh inconclusive, WRN helicase inh inconclusive, Pol eta inh-1 3.2µM, Pol beta inh-1 1.8µM, PI5P4Ka inh inconclusive, Pol kappa inh inconclusive | Pol beta inh-2 2.8 | Klenow counter inactive | HIV RT counter inactive
CC(C)Nc1nc(Nc2ccc(C(N)=O)cc2)c2sccc2n1	none (no result: POLI inh, Pol eta inh-1, Pol beta inh-1, Pol kappa inh)
COc1ccccc1N1CCN(C(=O)c2cc3c(s2)CCC3)CC1	Pol eta inh-1 inconclusive, Pol beta inh-1 7.9µM | Pol beta inh-2 inconclusive | Klenow counter inactive | HIV RT counter inactive | POLB valid 74
Cc1cccc(NC(=O)CN2C(=O)N/C(=C/c3ccc(C)s3)C2=O)c1	none
CC1CCC/C(=C\c2ccc(O)cc2)C1=O (stereo not drawn)	none (no result: Pol beta inh-1)
Cc1ccc(S(=O)(=O)Cc2ccc(C(=O)N3CCc4ccccc4C3)o2)cc1	POLI inh inconclusive, WRN helicase inh inconclusive, Pol eta inh-1 20µM, Pol beta inh-1 15.8µM, PI5P4Ka inh inconclusive, Pol kappa inh 56.2µM | Pol beta inh-2 35.5 | Klenow counter inactive | HIV RT counter inactive | POLI cherry-pick 42.3 | Pol eta inh-2 47.8
CC(=O)c1ccc(NC(=O)c2ccc(N3CCCC3=O)cc2)cc1	none (no result: Pol beta inh-1)
O=C(Cc1ccc[nH]c1=O)c1ccc(F)cc1	none (no result: WRN helicase inh, Pol eta inh-1, Pol beta inh-1, PI5P4Ka inh)
COc1cccc2cc(C(=O)NCc3ccco3)c(=O)oc12	none
